Assay outcomes from PubChem BioAssay.
The list is not random: actives were taken first. Their share in the collection is about 7.9%.
Cav3 T inh – human Cav3.2 channel inhibition, primary screen | O95180 | Cav3.2-expressing cells, Fluo-4 calcium fluorescence FDSS; hits give low values | B-score at 10 µM | hit rate 4% among 100,000 | AID 449739;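 active = single-dose well whose peak fluorescence ratio is a statistical outlier from its plate by either plate-standardised score or position-corrected B-score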
HER2 expr 66K – lowers expression of human Her2 kinase; P04626; SKBR-3 HER2 protein level, AlphaScreen, 18-24 h; hits give low values; HER2 level % of control, % at 10 µM; hit rate 0.69% among 65,000; AID 645;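 active = HER2 level under 5% of the carrier-only control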;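 also: lower value means stronger loss of Her2 protein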
PLAP activator – human PLAP activation; purified PLAP enzyme, luminescent substrate read-out; hits give high values; hit rate 1.2% among 96,000; activation fold at 20 µM; AID 696; P05187; in the data active = activation fold above about 2
Target sequence (P05187 whole entry, looked up): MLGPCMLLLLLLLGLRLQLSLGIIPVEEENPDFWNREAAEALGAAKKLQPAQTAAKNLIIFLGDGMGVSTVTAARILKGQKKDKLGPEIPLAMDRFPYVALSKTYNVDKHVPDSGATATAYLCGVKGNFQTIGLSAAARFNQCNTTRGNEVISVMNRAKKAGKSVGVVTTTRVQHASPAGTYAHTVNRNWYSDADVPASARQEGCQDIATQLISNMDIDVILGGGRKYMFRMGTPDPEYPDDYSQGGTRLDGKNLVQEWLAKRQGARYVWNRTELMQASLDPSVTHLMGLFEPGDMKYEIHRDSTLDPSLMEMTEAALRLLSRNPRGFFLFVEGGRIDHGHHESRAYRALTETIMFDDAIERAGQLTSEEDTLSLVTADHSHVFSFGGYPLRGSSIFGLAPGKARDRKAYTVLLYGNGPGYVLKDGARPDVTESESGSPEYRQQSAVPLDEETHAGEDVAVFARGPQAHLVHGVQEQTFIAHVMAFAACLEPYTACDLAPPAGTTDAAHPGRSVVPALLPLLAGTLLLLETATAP
M1 antag – M1 muscarinic receptor (rat) antagonism; P08482; CHO-M1 cells, Fluo-4 calcium, ACh EC80 antagonist mode; hits give low values; B-score at 10 µM; hit rate 3.4% among 64,000; AID 628;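 active = calcium fluorescence response, raw or row-and-column corrected B-score, differing from the plate sample mean either way at a set confidence level, mostly lower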
M1 ag – agonists of M1 muscarinic receptor; CHO-M1 cells, Fluo-4 calcium fluorescence, agonist mode; hits give high values; B-score at 10 µM; hit rate 3% among 64,000; AID 626;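 active = fluorescence rise, raw or as B-score row- and column-corrected plate score, outside the 99.7% band of its plate's samples, either direction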
Numbers stand for hits.

For Cc1ccc(C(=O)OCC(=O)Nc2sc3c(c2C#N)CCCCC3)cc1NC(=O)c1ccco1 the results were Cav3 T inh -3.85, HER2 expr 66K inactive, PLAP activator inactive, M1 antag inactive and M1 ag inactive.
For CCCNC(=S)N1CCC(c2nc3cc(C)c(C)cc3[nH]2)CC1 the results were Cav3 T inh inactive and PLAP activator inactive.
Cc1nn(C)c(Oc2ccccc2)c1CCNS(=O)(=O)c1ccc(Cl)cc1 was read as Cav3 T inh -6.94 and PLAP activator inactive.
For CC1CCN(CCC(=O)Nc2ccc(Br)cc2)CC1 the results were Cav3 T inh inactive, HER2 expr 66K inactive, M1 antag inactive and M1 ag inactive.
`CCOc1cc(S(=O)(=O)NCCc2cccc(C)c2)c(OCC)cc1-n1cnnn1` gave Cav3 T inh inactive, HER2 expr 66K 3.6, PLAP activator inactive, M1 antag inactive and M1 ag inactive.
`O=C(COC(=O)C1CC2C=CC1C2)NCc1ccco1` (stereo not given) gave Cav3 T inh inactive, HER2 expr 66K inactive, PLAP activator inactive, M1 antag inactive and M1 ag inactive.
`CC(Oc1ccccc1)C(=O)Nc1cccc(-c2nc3ccccc3[nH]2)c1` (stereo not given) gave Cav3 T inh -4.6 and PLAP activator inactive.
For CC(=O)c1cccc(NC(=O)NC2CCCCC2)c1 the results were Cav3 T inh inactive, HER2 expr 66K inactive, PLAP activator inactive, M1 antag inactive and M1 ag inactive.
COc1ccccc1NC(=O)c1cc(Cl)ccc1NC(=O)c1ccco1 was read as Cav3 T inh inactive, HER2 expr 66K inactive, PLAP activator inactive, M1 antag inactive and M1 ag inactive.
CS(=O)(=O)N(CC(=O)Nc1cccc(Cl)c1Cl)c1ccccc1 was read as Cav3 T inh inactive and PLAP activator inactive.
For CCCn1c(SCC(=O)N2CCN(c3ccccc3)CC2)nc2ccccc2c1=O the results were Cav3 T inh -6.2, HER2 expr 66K inactive, PLAP activator inactive, M1 antag 1.9 and M1 ag inactive.
`c1ccc(-c2csc3ncnc(NCCCN4CCOCC4)c23)cc1` gave Cav3 T inh inactive.
Screening COC(=O)C1=C(C(=O)OC)[C@@H]2N(C)c3ccc(OC)cc3[C@@]23C[C@@H](C(=O)OC)N(C(=O)COCc2ccccc2)C3=N1 returned Cav3 T inh inactive.
For CC(C)CC(C(=O)NCC1CCCO1)N(C(=O)Cn1nnc(-c2ccc(F)cc2)n1)c1ccccc1F (stereo not given) the results were Cav3 T inh -3.4 and PLAP activator inactive.
For CC(=O)c1sc2nc(-c3cccs3)ccc2c1N the results were Cav3 T inh inactive and PLAP activator inactive.
For CCOc1ccc(OCc2ccc(C(=O)N3CCc4ccccc4C3)o2)cc1 the results were Cav3 T inh -2.78 and PLAP activator inactive.
`Cc1cccc(N2CCN(C(=O)c3c(C)nn(Cc4ccccc4Cl)c3C)CC2)c1C` gave Cav3 T inh -5.48 and PLAP activator inactive.
Screening COC(=O)C1=C(C)NC(=O)NC1c1cccc(OC)c1OCc1ccccc1 (stereo not given) returned PLAP activator inactive.
For COc1ccc(Cl)cc1C(=O)Nc1ccccc1N1CCN(C(=O)C(C)C)CC1 the results were Cav3 T inh -4.2, HER2 expr 66K inactive, PLAP activator inactive, M1 antag inactive and M1 ag inactive.
Screening O=C(c1cc2ccccc2oc1=O)N1CCN(c2ccc(N3CCOCC3)nn2)CC1 returned HER2 expr 66K inactive, PLAP activator inactive, M1 antag inactive and M1 ag inactive.
`Cc1nc(CN2CCN(C(=O)c3ccc(C(C)(C)C)cc3)CC2)cs1` gave Cav3 T inh inactive and PLAP activator inactive.
`CN(c1ccccc1)S(=O)(=O)c1ccc(C(=O)Nc2nnc(-c3ccc(F)cc3)o2)cc1` gave Cav3 T inh -7.5, HER2 expr 66K inactive, PLAP activator inactive, M1 antag inactive and M1 ag inactive.
Brc1ccc(-c2nn3c(-c4ccncc4)nnc3s2)o1 was read as HER2 expr 66K inactive, PLAP activator inactive, M1 antag -3.1 and M1 ag inactive.
Screening CCC(C)C(NC(=O)OCc1ccccc1)C(=O)OCN1C(=O)c2ccccc2C1=O (stereo not given) returned Cav3 T inh -5.1 and PLAP activator inactive.
For Cc1cc(C(=O)CSc2nnc(-c3ccccc3F)o2)c(C)n1Cc1cccs1 the results were Cav3 T inh -4.93, HER2 expr 66K inactive, PLAP activator inactive, M1 antag inactive and M1 ag inactive.
For CCN1CCN(C(=O)c2ccc(COc3ccc(Cl)cc3)o2)CC1 the results were Cav3 T inh inactive and PLAP activator inactive.
`COc1ccccc1NC(=O)N1c2ccc(F)cc2CCC1C` (stereo not given) gave Cav3 T inh -5.1, HER2 expr 66K inactive, PLAP activator inactive, M1 antag inactive and M1 ag inactive.
`CC(C)NC(=O)CC(c1ccccc1)c1cc(Br)ccc1O` (stereo not given) gave Cav3 T inh inactive and PLAP activator inactive.
`O=C(CSc1ncc(C(F)(F)F)cc1Cl)N1CCN(S(=O)(=O)c2ccccc2)CC1` gave Cav3 T inh -4.1, HER2 expr 66K inactive, PLAP activator inactive, M1 antag inactive and M1 ag inactive.
`COc1cc2c(cc1OC)C(c1cccc([N+](=O)[O-])c1)N(C(=O)c1ccc(F)cc1)CC2` (stereo not given) gave Cav3 T inh -5.3 and PLAP activator inactive.
`Cc1ccc(N(C)C(=O)N2CCN(S(=O)(=O)c3c(C)cc(C)cc3C)CC2)cc1` gave Cav3 T inh -6 and PLAP activator inactive.
`CC1(C)CN=C(N2CCN(C3=NCC(C)(C)S3)CC2)S1` gave HER2 expr 66K inactive, PLAP activator inactive, M1 antag -6.3 and M1 ag inactive.
Screening CCC(C)[C@H](N)c1nnc(SCc2cccc(F)c2)o1 (stereo not given in full) returned Cav3 T inh inactive, HER2 expr 66K inactive, PLAP activator inactive, M1 antag inactive and M1 ag inactive.
`COCCN(C(=O)CN1CCc2ccccc2C1)c1c(N)n(Cc2ccccc2)c(=O)[nH]c1=O` gave Cav3 T inh inactive, HER2 expr 66K inactive, PLAP activator inactive, M1 antag inactive and M1 ag inactive.
O=C(NC1CCCCC1)c1cccc(Cn2cc(Cl)cn2)c1 was read as Cav3 T inh inactive and PLAP activator inactive.
`O=C(CSc1nc2ccccc2c(=O)n1Cc1ccco1)N1CCN(c2ccccc2)CC1` gave Cav3 T inh -4.9, HER2 expr 66K inactive, PLAP activator inactive, M1 antag inactive and M1 ag inactive.
O=C(C1CCCO1)N1CCN(Cc2c(O)ccc3ccccc23)CC1 (stereo not given) was read as Cav3 T inh inactive and PLAP activator 2.4.
Screening Cc1ccc(C(=O)NCCSc2ccccc2)cc1S(=O)(=O)Nc1ccccc1 returned Cav3 T inh -5.8 and PLAP activator inactive.
`Cc1ccc(CN2CCN(C(=O)C3CCCO3)CC2)cc1` (stereo not given) gave Cav3 T inh inactive, HER2 expr 66K inactive, PLAP activator inactive, M1 antag inactive and M1 ag inactive.
`O=C(N/N=C/C=C/c1ccccc1)c1cc2c(ccc3ccccc32)o1` gave Cav3 T inh inactive and PLAP activator inactive.
